About 7,900 targets were measured; listed, in parts, are those with a hit and a random draw of the rest. About 0.6% of all pairs of compound and target were hits. A number with no mark means an inactive call.
Tests used:
Assay in all cases: log2 fold change, soluble protein after heating vs DMSO (PISA); higher = thermal stabilisation; K562 cells, 10 uM, 30 min; active = over 0.2 and 3.5 SD of the protein, either way, in both replicates (recomputed)
[1] = compound: CC1=C(C=C(C=C1)NC(=O)C2=CC(=CC=C2)C(C)(C)C#N)NC3=CC4=C(C=C3)N=CN(C4=O)C
Procedure, shortened: (§1)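 Quantification of soluble protein used TMTpro 16plex LC-MS/MS, with channel sums equalised. Samples were the supernatant after 21,000xg for 90 min of pooled aliquots from K562 cells (2×10^6 cells/mL) treated with 10 μM compound for 30 min, heated for 3 min over 48°C-58°C, and extracted in PBS with 0.5% NP-40 at 4°C. Values, from duplicates, describe thermal stability against control samples on a log2 fold-change scale.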

[2] = compound: CC1=C(C=C(C=C1)NC(=O)C2=CC(=CC=C2)N(C)C)NC(=O)C3=CC=C(C=C3)O
Procedure, shortened: as §1

[3] = compound: CC1=CC=C(C=C1)SC2=C3C=C(SC3=CN=C2)C(=O)N
Procedure, shortened: as §1

[4] = compound: CC1=NC(=CC=C1)C2=C(N=C(N2)C(C)(C)C)C3=CC4=NC=CN=C4C=C3
Procedure, shortened: as §1

Nexturastat A = compound: CCCCN(Cc1ccc(C(=O)NO)cc1)C(=O)Nc1ccccc1 [Nexturastat A]
Procedure, shortened: as §1

vemurafenib = compound: CCCS(=O)(=O)Nc1ccc(F)c(C(=O)c2c[nH]c3ncc(-c4ccc(Cl)cc4)cc23)c1F [vemurafenib]
Procedure, shortened: as §1

[5] = compound: CCCS(=O)(=O)Nc1ccc(F)c(C(=O)c2c[nH]c3ncc(Cl)cc23)c1F
Procedure, shortened: as §1

[6] = compound: CCCc1cc(C)[nH]c(=O)c1CNC(=O)c1cc(-c2ccnc(N3CCN(C)CC3)c2)cc2c1cnn2C(C)C
Procedure, shortened: as §1

givinostat = compound: CCN(CC)Cc1ccc2cc(COC(=O)Nc3ccc(C(=O)NO)cc3)ccc2c1 [givinostat]
Procedure, shortened: as §1

barasertib = compound: CCN(CCCOc1ccc2c(Nc3cc(CC(=O)Nc4cccc(F)c4)[nH]n3)ncnc2c1)CCOP(=O)(O)O [barasertib]
Procedure, shortened: as §1

[7] = compound: CC[C@@H]1C(=O)N(C)c2cnc(Nc3ccc(C(=O)NC4CCN(C)CC4)cc3OC)nc2N1C1CCCC1
Procedure, shortened: as §1

volasertib = compound: CC[C@@H]1C(=O)N(C)c2cnc(Nc3ccc(C(=O)N[C@H]4CC[C@H](N5CCN(CC6CC6)CC5)CC4)cc3OC)nc2N1C(C)C [volasertib]
Procedure, shortened: as §1

[8] = compound: CC[C@H](C)N1C=C(C2=C(C=C(C=C21)C3=CN=C(C=C3)N4CCNCC4)C(=O)NCC5=C(C=C(NC5=O)C)C)C
Procedure, shortened: as §1

epoxomicin = compound: CC[C@H](C)[C@@H](C(=O)N[C@@H]([C@@H](C)O)C(=O)N[C@@H](CC(C)C)C(=O)[C@]1(CO1)C)NC(=O)[C@H]([C@@H](C)CC)N(C)C(=O)C [epoxomicin]
Procedure, shortened: as §1

[9] = compound: CCn1c(C(=O)N(C2CC2)C2CC2)cc2c3c(ncn3C)c(Nc3cc(C)n(C)n3)nc21
Procedure, shortened: as §1

[10] = compound: CCn1cc(-c2ccnc3[nH]c(-c4cccc(CN(C)C)c4)cc23)c(-c2ccc(NC(=O)N(C)C)cc2)n1
Procedure, shortened: as §1

[11] = compound: CN(C)CC(=O)Nc1ccc2[nH]c(=O)c3ccccc3c2c1
Procedure, shortened: as §1

rosiglitazone = compound: CN(CCOC1=CC=C(C=C1)C[C@H]2C(=O)NC(=O)S2)C3=CC=CC=N3 (racemic) [rosiglitazone]
Procedure, shortened: as §1

[12] = compound: CN1C2=C(C3=C1C(=O)N(N=C3)CC4=CC(=CC=C4)N)SC(=C2)S(=O)C
Procedure, shortened: as §1

[13] = compound: CN1CCC(CNc2ccc3ncc(-c4cccc(OC(F)(F)F)c4)n3n2)CC1
Procedure, shortened: as §1

UniProt Q14653, sequence (Q14653 whole entry, looked up): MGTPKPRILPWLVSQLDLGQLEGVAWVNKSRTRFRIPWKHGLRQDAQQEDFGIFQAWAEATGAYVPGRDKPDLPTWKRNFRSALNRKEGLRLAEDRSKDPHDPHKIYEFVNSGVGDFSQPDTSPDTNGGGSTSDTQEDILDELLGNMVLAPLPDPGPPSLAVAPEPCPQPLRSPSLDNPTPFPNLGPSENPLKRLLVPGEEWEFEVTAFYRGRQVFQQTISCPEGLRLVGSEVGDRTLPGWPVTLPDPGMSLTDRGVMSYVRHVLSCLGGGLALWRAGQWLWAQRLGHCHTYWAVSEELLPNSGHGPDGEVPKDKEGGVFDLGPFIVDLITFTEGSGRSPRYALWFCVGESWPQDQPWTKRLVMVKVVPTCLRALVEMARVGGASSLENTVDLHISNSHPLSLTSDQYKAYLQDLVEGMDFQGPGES
UniProt Q6UWB1, sequence (Q6UWB1 whole entry, looked up): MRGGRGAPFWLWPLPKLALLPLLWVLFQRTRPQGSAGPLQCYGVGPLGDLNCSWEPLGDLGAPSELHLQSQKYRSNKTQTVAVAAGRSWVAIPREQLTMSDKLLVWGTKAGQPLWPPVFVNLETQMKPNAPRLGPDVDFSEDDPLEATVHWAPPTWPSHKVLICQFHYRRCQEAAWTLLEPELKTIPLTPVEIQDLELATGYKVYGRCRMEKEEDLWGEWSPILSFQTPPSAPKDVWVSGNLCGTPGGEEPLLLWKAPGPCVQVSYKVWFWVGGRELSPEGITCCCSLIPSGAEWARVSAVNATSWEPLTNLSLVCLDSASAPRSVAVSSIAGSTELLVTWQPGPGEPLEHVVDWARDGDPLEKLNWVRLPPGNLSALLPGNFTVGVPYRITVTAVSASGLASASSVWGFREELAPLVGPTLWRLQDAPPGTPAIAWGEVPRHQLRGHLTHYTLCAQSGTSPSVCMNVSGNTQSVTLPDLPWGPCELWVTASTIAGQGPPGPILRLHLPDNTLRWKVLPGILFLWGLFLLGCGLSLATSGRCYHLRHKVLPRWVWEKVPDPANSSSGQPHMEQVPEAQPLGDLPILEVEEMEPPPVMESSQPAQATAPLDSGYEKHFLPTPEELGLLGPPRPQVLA
UniProt Q9UIQ6, sequence (Q9UIQ6 whole entry, looked up): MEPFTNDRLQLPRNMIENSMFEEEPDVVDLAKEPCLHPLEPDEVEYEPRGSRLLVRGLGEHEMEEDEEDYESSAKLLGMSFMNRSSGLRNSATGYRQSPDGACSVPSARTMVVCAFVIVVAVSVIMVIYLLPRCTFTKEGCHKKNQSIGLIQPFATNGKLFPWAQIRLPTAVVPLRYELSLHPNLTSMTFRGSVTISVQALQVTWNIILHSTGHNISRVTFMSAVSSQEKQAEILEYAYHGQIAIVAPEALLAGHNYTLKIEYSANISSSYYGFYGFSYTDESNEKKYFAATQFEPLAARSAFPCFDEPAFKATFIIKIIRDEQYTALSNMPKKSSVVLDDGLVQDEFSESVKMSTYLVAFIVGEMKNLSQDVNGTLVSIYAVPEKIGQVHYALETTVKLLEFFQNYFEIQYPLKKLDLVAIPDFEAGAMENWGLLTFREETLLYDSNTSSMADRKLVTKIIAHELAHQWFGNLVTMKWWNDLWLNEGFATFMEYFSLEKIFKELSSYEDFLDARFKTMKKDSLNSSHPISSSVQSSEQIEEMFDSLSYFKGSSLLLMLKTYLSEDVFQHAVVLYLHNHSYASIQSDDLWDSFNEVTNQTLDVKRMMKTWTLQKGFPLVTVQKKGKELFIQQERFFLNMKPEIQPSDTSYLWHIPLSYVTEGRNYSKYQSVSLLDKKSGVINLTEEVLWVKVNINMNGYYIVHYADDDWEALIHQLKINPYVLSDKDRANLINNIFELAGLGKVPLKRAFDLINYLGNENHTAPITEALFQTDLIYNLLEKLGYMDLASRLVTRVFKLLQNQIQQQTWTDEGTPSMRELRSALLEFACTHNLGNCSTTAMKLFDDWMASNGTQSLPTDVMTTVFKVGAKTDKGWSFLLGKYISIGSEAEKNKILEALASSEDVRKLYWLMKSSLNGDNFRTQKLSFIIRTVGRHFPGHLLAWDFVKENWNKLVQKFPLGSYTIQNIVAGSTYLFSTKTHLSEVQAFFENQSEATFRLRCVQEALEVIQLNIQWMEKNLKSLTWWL
UniProt O60333, sequence (O60333 whole entry, looked up): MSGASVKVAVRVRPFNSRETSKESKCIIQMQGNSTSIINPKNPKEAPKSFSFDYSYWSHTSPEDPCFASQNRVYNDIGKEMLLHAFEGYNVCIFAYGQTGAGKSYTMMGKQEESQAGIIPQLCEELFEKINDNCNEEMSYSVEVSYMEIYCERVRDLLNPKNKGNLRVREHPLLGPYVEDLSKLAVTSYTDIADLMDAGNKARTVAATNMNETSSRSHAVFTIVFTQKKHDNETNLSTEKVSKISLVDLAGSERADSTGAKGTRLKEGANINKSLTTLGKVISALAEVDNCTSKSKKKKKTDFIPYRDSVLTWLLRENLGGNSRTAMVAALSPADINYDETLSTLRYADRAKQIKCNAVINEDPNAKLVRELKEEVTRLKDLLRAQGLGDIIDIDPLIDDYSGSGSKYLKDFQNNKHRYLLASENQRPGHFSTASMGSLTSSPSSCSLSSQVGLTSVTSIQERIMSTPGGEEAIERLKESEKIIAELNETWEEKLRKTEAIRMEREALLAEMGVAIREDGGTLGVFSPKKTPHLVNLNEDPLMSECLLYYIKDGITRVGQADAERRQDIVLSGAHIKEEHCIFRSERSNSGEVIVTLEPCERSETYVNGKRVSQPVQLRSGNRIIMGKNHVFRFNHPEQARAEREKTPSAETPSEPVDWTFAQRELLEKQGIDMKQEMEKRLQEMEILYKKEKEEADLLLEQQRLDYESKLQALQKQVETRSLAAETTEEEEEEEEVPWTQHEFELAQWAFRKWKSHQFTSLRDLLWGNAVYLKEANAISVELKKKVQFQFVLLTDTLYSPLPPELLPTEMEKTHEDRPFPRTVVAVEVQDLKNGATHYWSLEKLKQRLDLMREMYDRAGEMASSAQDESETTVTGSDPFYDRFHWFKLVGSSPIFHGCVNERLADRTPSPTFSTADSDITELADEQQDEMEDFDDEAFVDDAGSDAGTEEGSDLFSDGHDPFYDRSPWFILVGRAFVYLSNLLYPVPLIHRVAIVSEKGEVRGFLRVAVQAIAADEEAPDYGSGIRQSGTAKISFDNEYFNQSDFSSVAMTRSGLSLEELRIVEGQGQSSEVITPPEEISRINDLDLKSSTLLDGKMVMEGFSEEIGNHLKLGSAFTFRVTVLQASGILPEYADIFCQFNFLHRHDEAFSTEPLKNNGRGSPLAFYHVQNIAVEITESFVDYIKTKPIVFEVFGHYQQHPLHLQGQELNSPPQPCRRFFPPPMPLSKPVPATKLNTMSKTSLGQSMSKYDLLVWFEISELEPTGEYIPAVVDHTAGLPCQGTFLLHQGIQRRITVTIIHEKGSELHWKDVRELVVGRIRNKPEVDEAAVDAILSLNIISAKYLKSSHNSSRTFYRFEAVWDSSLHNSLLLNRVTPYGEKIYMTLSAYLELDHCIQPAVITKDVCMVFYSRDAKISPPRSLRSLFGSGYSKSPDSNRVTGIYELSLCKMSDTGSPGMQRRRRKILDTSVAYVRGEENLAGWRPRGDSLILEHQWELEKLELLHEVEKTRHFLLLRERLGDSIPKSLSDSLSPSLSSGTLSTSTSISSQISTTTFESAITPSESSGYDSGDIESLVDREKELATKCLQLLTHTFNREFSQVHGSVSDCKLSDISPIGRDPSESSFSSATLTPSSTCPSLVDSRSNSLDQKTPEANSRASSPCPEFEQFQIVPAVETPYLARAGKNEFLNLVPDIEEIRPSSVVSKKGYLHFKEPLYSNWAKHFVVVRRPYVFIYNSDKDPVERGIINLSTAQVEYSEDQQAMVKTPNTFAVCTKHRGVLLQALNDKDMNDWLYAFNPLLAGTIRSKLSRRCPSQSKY
UniProt O14733, sequence (O14733 whole entry, looked up): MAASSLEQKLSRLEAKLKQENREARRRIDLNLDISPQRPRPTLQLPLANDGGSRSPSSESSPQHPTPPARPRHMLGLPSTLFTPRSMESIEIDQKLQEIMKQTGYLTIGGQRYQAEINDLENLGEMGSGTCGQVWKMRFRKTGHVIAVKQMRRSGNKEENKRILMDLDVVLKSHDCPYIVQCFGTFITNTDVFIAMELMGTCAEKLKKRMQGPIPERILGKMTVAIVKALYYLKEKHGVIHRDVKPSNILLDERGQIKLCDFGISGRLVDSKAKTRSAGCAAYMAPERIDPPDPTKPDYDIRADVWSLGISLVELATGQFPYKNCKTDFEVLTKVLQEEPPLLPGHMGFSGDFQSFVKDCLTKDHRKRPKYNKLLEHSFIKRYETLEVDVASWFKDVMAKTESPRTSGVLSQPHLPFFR
UniProt Q5XKP0, sequence (Q5XKP0 whole entry, looked up): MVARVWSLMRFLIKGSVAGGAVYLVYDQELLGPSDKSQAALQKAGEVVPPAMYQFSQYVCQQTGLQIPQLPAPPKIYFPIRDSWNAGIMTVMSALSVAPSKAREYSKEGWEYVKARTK
UniProt Q9Y383, sequence (Q9Y383 whole entry, looked up): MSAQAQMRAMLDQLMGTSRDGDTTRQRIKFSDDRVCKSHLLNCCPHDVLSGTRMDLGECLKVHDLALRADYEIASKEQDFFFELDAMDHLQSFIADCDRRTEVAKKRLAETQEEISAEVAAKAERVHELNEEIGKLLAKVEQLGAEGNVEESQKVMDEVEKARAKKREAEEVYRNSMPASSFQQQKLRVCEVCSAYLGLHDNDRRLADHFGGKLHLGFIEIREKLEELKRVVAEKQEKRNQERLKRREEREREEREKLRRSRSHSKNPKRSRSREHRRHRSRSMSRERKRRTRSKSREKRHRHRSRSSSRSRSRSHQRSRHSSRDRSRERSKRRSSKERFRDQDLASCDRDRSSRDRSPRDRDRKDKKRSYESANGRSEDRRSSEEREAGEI

| Target | log2 fold change [1] | log2 fold change [2] | log2 fold change [3] | log2 fold change [4] | log2 fold change (Nexturastat A) | log2 fold change (vemurafenib) | log2 fold change [5] | log2 fold change [6] | log2 fold change (givinostat) | log2 fold change (barasertib) | log2 fold change [7] | log2 fold change (volasertib) | log2 fold change [8] | log2 fold change (epoxomicin) | log2 fold change [9] | log2 fold change [10] | log2 fold change [11] | log2 fold change (rosiglitazone) | log2 fold change [12] | log2 fold change [13] |
| --- | --- | --- | --- | --- | --- | --- | --- | --- | --- | --- | --- | --- | --- | --- | --- | --- | --- | --- | --- | --- |
| MICOS13 (UniProt Q5XKP0) | 0.041 | -0.06 | 0.056 | 0.065 | -0.065 | 0.018 | 0.077 | -0.069 | 0.027 | 0.034 | -0.132 | -0.181 | 0.025 | 0.023 | -0.023 | -0.043 | 0.026 | 0.011 | -0.044 | -0.579 (active) |
| LNPEP (UniProt Q9UIQ6) | 0.018 | 0.03 | 0.01 | -0.009 | -0.051 | -0.013 | 0.015 | 0.008 | 0.014 | -0.009 | 0.004 | -0.182 | -0.016 | 0.014 | 0.016 | -0.02 | 0.012 | 0.016 | -0.025 | 0.024 |
| MCL1 (UniProt Q07820) | -0.022 | -0.047 | 0.048 | 0.048 | 0.08 | -0.057 | -0.164 | 0.084 | 0.075 | -0.027 | -0.03 | -0.038 | -0.033 | 0.308 | 0.213 | -0.032 | 0.052 | 0.019 | -0.035 | -0.209 |
| MIEF1 (UniProt L0R8F8) | -0.007 | 0.003 | 0.019 | -0.026 | 0.092 | 0.079 | 0.102 | -0.001 | 0.006 | 0.003 | -0.028 | -0.076 | -0.106 | 0.022 | 0.017 | -0.065 | -0.018 | -0.019 | -0.028 | -0.021 |
| LPGAT1 (UniProt Q92604) | -0.077 | 0 | 0.034 | 0.077 | 0.036 | 0.018 | 0.086 | -0.033 | 0.064 | 0.068 | -0.206 | -0.401 (active) | 0.063 | 0.015 | -0.128 | – | 0.051 | 0.012 | -0.029 | – |
| KSR1 (UniProt Q8IVT5) | 0.231 | -0.007 | 0.112 | -0.028 | 0.001 | 0.046 | 0.218 | -0.132 | 0.106 | 0.013 | -0.11 | -0.182 | 0.179 | 0.047 | 0.002 | 0.178 | 0.009 | 0.058 | -0.05 | -0.878 (active) |
| LUC7L2 (UniProt Q9Y383) | 0.016 | -0.011 | 0.006 | 0.089 | -0.036 | 0.012 | 0.047 | 0.015 | -0.01 | 0 | -0.171 | -0.345 (active) | 0.044 | -0.017 | 0.003 | -0.003 | -0.001 | 0.011 | -0.025 | -0.073 |
| KIF1B isoform 4 (UniProt O60333) | -0.07 | 0.058 | 0.008 | 0.024 | 0.024 | 0.002 | 0.043 | 0.018 | 0.122 | 0.073 | -0.042 | -0.11 | 0.052 | 0.039 | -0.015 | -0.005 | 0.123 | 0.059 | -0.001 | -0.299 (active) |
| ILRUN (UniProt Q9H6K1) | 0.06 | -0.02 | 0.088 | 0.005 | 0.072 | 0.059 | 0.135 | -0.026 | -0.051 | -0.044 | -0.079 | -0.429 (active) | 0.024 | 0.042 | -0.013 | – | 0.016 | -0.019 | -0.09 | – |
| MAGEA9 (UniProt P43362) | -0.033 | 0.05 | -0.005 | -0.087 | 0.005 | -0.031 | 0.072 | 0.054 | 0.066 | 0.036 | -0.11 | -0.39 (active) | -0.057 | -0.044 | -0.05 | -0.088 | 0.044 | 0.038 | -0.084 | -0.116 |
| IL27RA (UniProt Q6UWB1) | -0.048 | -0.048 | -0.006 | -0.018 | 0.027 | -0.025 | -0.091 | -0.008 | 0.006 | 0.011 | -0.12 | -0.298 | -0.049 | -0.178 | -0.066 | – | -0.098 | -0.093 | -0.219 | – |
| MAP2K7 isoform 4 (UniProt O14733) | -0.068 | 0.003 | -0.008 | 0.009 | -0.031 | -0.01 | 0.009 | -0.026 | -0.019 | 0.016 | -0.026 | -0.005 | 0.022 | 0.07 | 0.017 | -0.086 | -0.017 | 0.033 | -0.065 | -0.15 |
| LRBA (UniProt P50851) | -0.011 | 0 | -0.011 | 0.001 | -0.046 | 0.01 | 0.031 | -0.025 | 0.008 | 0.038 | -0.05 | -0.221 (active) | 0.034 | 0.017 | 0 | -0.074 | 0.008 | 0.048 | -0.057 | -0.139 |
| IRF3 (UniProt Q14653) | 0.18 | -0.081 | 0.011 | 0.077 | -0.046 | 0.074 | 0.098 | 0.011 | 0.031 | -0.015 | -0.05 | -0.1 | -0.052 | -0.035 | -0.02 | -0.037 | 0.018 | 0.024 | -0.024 | -0.045 |
| ME2 (UniProt P23368) | -0.01 | -0.057 | -0.044 | -0.017 | 0.015 | 0.011 | 0.002 | 0.022 | 0.027 | 0.018 | 0.164 | 0.445 (active) | 0.006 | 0.108 | -0.012 | -0.015 | -0.002 | 0.016 | -0.02 | 0.145 |
| KIAA1324L (UniProt A8MWY0) | -0.065 | -0.022 | 0.028 | 0.002 | 0.045 | 0.002 | -0.048 | 0.05 | 0.032 | 0.002 | -0.312 (active) | -0.293 (active) | -0.012 | 0.015 | 0.011 | -0.019 | 0.091 | 0.111 | -0.112 | -0.14 |
